The source of these data is PubChem BioAssay (EPA / NIEHS).

Read-out in test [1]: Human Leukocyte Antigen - DR isotype (HLADR), HLA-DRA (gene 3122)
As to the kind of experiment: BSK_BE3C_HLADR: BioMAP Diversity Plus: BE3C Assay for Human Leukocyte Antigen - DR isotype (HLADR) Biomarker Activity (AID 2283032). The note with it: primary human bronchial epithelial cells; actives raise or lower the signal. The method, boiled down: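 Primary human bronchial epithelial cells (BE3C); 24 h chemical exposure; HLA-DR by ELISA; bidirectional curve fit vs DMSO baseline.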

Read-out in test [2]: Vascular cell adhesion molecule 1 (VCAM1), VCAM1 (gene 7412)
As to the kind of experiment: BSK_4H_VCAM1: BioMAP Diversity Plus: 4H Assay for Vascular cell adhesion molecule 1 (VCAM1) Biomarker Activity (AID 2283033).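 For outcome: cell-surface VCAM-1 protein measured by ELISA.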 To be noted: primary human endothelial cells (HUVEC); actives raise or lower the signal. Put shortly:
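HUVEC, 24 h post-dose; VCAM-1 by ELISA. Bidirectional curve fit vs DMSO baseline. Parallel SRB total-protein stain (0.1% SRB after 10% TCA fixation, 560 nm) for cytotoxicity.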

Read-out in test [3]: Interferon-gamma inducible Protein 10 (IP10), CXCL10 (gene 3627)
As to the kind of experiment: BSK_BE3C_IP10: BioMAP Diversity Plus: BE3C Assay for Interferon-gamma inducible Protein 10 (IP10) Biomarker Activity (AID 2283034). The note with it: primary human bronchial epithelial cells; actives raise or lower the signal. Put shortly: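 ELISA readout of IP-10 in BE3C system: primary human bronchial epithelial cells, 24 h post-dosing; bidirectional curve fit vs DMSO baseline.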

Read-out in test [4]: Monokine induced gamma interferon (MIG), CXCL9 (gene 4283)
As to the kind of experiment: BSK_BE3C_MIG: BioMAP Diversity Plus: BE3C Assay for Monokine induced gamma interferon (MIG) Biomarker Activity (AID 2283035).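 For outcome: MIG protein measured by ELISA in BE3C cultures after 24 h of dosing.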 The note with it: primary human bronchial epithelial cells; actives raise or lower the signal. The method, boiled down:
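hu bronchial epithelial 1° cells, 24 h cpd; MIG by ELISA; bidirectional fit, DMSO = baseline.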

Read-out in test [5]: Transforming growth factor beta 1 (TGFb1), TGFB1 (gene 7040)
As to the kind of experiment: BSK_BE3C_TGFb1: BioMAP Diversity Plus: BE3C Assay for Transforming growth factor beta 1 (TGFb1) Biomarker Activity (AID 2283036;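 for outcome: TGF-b1 protein level measured by ELISA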). To be noted: primary human bronchial epithelial cells; actives raise or lower the signal. Put shortly: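 Read-out: ELISA for TGF-b1 in primary human bronchial epithelial cultures, 24 h post-dose. Bidirectional curve fitting vs DMSO control; gain or loss of signal both scored.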

Read-out in test [6]: Plasminogen activator inhibitor-1 (PAI1), SERPINE1 (gene 5054)
As to the kind of experiment: BSK_BE3C_PAI1: BioMAP Diversity Plus: BE3C Assay for Plasminogen activator inhibitor-1 (PAI1) Biomarker Activity (AID 2283037). The note with it: primary human bronchial epithelial cells; actives raise or lower the signal. Put shortly: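 ELISA read-out of PAI-1 from human bronchial epithelial primary cells, 24 h post-dosing; bidirectional curve fit vs DMSO baseline, gain or loss of signal scored.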

Read-out in test [7]: urokinase plasminogen activator (uPA), PLAU (gene 5328)
As to the kind of experiment: BSK_BE3C_uPA: BioMAP Diversity Plus: BE3C Assay for urokinase plasminogen activator (uPA) Biomarker Activity (AID 2283038).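 For outcome: uPA protein level quantified by ELISA in cell cultures; uPA read one day after compound addition.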 The note with it: primary human bronchial epithelial cells; actives raise or lower the signal. Put shortly: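 Bronchial epithelial cells (human, primary); chemical 24 h; uPA by ELISA; bidirectional fit vs DMSO. SRB (0.1%, after 10% TCA fixation, 560 nm) in parallel cultures for cytotoxicity.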

Read-out in test [8]: Urokinase-type plasminogen activator receptor (uPAR), PLAUR (gene 5329)
As to the kind of experiment: BSK_BE3C_uPAR: BioMAP Diversity Plus: BE3C Assay for Urokinase-type plasminogen activator receptor (uPAR) Biomarker Activity (AID 2283039).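 For outcome: uPAR protein level measured by ELISA on the cells; cells exposed to compound for one day before measurement.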 To be noted: primary human bronchial epithelial cells; actives raise or lower the signal. Put shortly: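 ELISA readout of uPAR on human lung primary bronchial epithelial cells, 24 h post-dosing. Bidirectional curve fit relative to DMSO vehicle baseline; gain or loss of signal both scored.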

Read-out in test [9]: Interleukin-6 (IL6), IL6 (gene 3569)
As to the kind of experiment: BSK_CASM3C_IL6: BioMAP Diversity Plus: CASM3C Assay for Interleukin-6 (IL6) Biomarker Activity for (AID 2283040). To be noted: primary human coronary artery smooth muscle cells; actives raise or lower the signal.

Read-out in test [10]: Tissue plasminogen activator (tPA), PLAT (gene 5327)
As to the kind of experiment: BSK_BE3C_tPA: BioMAP Diversity Plus: BE3C Assay for Tissue plasminogen activator (tPA) Biomarker Activity (AID 2283041).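 For outcome: tPA level quantified by ELISA one day after compound addition.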 To be noted: primary human bronchial epithelial cells; actives raise or lower the signal. Put shortly: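 ELISA read-out of tPA on human primary bronchial epithelial cells, 24 h post-dosing; bidirectional fit vs DMSO negative control/baseline.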

Where “and” joins values, the source holds several entries; their conditions need not be identical. Equal values may be shown once. Some compounds were tested as several samples or in several runs, with calls that do not always agree. Calls of active or inactive are those of the source. Rule for the calls: active = hit-call score of the fitted dose curve at least 0.9, where 1 is the maximum; inactive = score below 0.9.

Turning to `O=C(NC(=O)c1c(F)cccc1F)Nc1cc(Cl)c(OC(F)(F)C(F)F)c(Cl)c1`, the result in test [1], in [2], in [3], in test [4], in test [5] and in test [6] was inactive. In addition, the outcome in test [7], in test [8], in [9] and in test [10] was inactive.
`CCCCCCOC(=O)c1ccccc1C(=O)OCCCCCC`: the outcome in test [1], in [2], in [3], in [4], in test [5] and in test [6] was inactive. The outcome in test [7], in test [8], in [9] and in test [10] was inactive.
For the compound `O=C(O)C(F)(F)C(F)(F)C(F)(F)C(F)(F)C(F)(F)C(F)(F)C(F)(F)C(F)(F)F`, the concentration at half-maximal activity (AC50) in test [1] was 29.7 µM (active) and 44.1 µM (active) and 45.2 µM (active); in test [2], 41.7 µM (active); in test [3] it was 27.7 µM (active) and 45.9 µM (active) and 43.7 µM (active); in [4], 32.7 µM (active) and 50.1 µM (active) and 52.7 µM (active); in [5], 26.2 µM (active); in test [6], 32.3 µM (active) and 23.3 µM (active) and 40.2 µM (active). Besides, the AC50 is 37.2 µM (active) and 49.1 µM (active) and 30 µM (active) in test [7]; 35.1 µM (active) and 47.8 µM (active) and 48.6 µM (active) in [8]; 20 µM (active) and 23.6 µM (active) and 21.6 µM (active) in [10]. In addition, the result in test [2] and in test [9] was inactive.
Take `C=CC(N)=O`: the outcome in [1], in test [2], in [3], in test [4], in test [5] and in test [6] was inactive. Besides, the result in test [7], in [8], in [9] and in [10] was inactive.
In the case of `Cc1ccccc1CO[C@@H]1C[C@@]2(C(C)C)CC[C@]1(C)O2`, the result in test [1], in test [2], in test [3], in test [4], in [5] and in test [6] was inactive. The outcome in [8], in test [9] and in test [10] was inactive. Besides, in [7], the AC50 was 11.2 µM (active).
Turning to `Clc1ccc(Cl)cc1`, the result in [1], in test [2], in test [3], in test [4], in test [5] and in test [6] was inactive. Moreover, the outcome in test [7], in test [8], in test [9] and in test [10] was inactive.
Consider `c1cc2ccc3cccc4ccc(c1)c2c34`, for which the result in test [1], in test [3], in test [4], in test [5], in test [6] and in test [7] was inactive. Also, the outcome in [8], in [9] and in test [10] was inactive. For the same compound, in test [2], the AC50 was 15.5 µM (active).
Regarding `COS(=O)(=O)OC`, the result in test [1], in test [2], in test [3], in [4], in test [5] and in [6] was inactive. The outcome in test [7], in test [8], in [9] and in test [10] was inactive.
Regarding `Oc1c(Cl)c(Cl)c(Cl)c(Cl)c1Cl`, the concentration at half-maximal activity (AC50) in test [1] was 8.2 µM (active) and 20.6 µM (active); in test [2], 10.2 µM (active) and 21.5 µM (active); in test [3] it was 5.02 µM (active) and 5.67 µM (active); in [4], 11.8 µM (active) and 30.3 µM (active); in [5], 9.53 µM (active); in test [6], 1.18 µM (active) and 10.5 µM (active). For the same compound, the AC50 was 4.12 µM (active) and 14.7 µM (active) in [7]; 7.14 µM (active) and 24.6 µM (active) in test [8]; 2.56 µM (active) and 7.59 µM (active) in test [10]. The outcome in [5] and in test [9] was inactive.
Turning to `CCOP(=S)(OCC)SCSC(C)(C)C`, the result in [1], in test [2], in test [3], in test [4], in test [5] and in test [6] was inactive. The outcome in [7], in test [8], in test [9] and in test [10] was inactive.
Take `O=C(O)C(F)(F)C(F)(F)C(F)(F)C(F)(F)C(F)(F)C(F)(F)C(F)(F)C(F)(F)C(F)(F)F`: the half-maximal activity concentration (AC50) in test [1] is 11.1 µM (active) and 9.13 µM (active) and 11.4 µM (active); in test [2], 33.8 µM (active) and 46.9 µM (active) and 46 µM (active); in test [3], 9.39 µM (active) and 8.59 µM (active) and 8.35 µM (active); in test [4] it was 28.6 µM (active) and 26.9 µM (active) and 12.7 µM (active); in test [5], 10 µM (active); in [6], 14.2 µM (active) and 14.4 µM (active) and 12.8 µM (active). For the same compound, the half-maximal activity concentration (AC50) in test [7] is 16.1 µM (active) and 7.94 µM (active); in [8], 30.8 µM (active) and 16.4 µM (active) and 14.7 µM (active); in test [10], 14.9 µM (active) and 14.1 µM (active) and 14.5 µM (active). Also, the outcome in test [7] and in test [9] was inactive.
As for `C[C@]12CCC(=O)C=C1CC[C@@H]1[C@@H]2CC[C@@]2(C)[C@H]1CC[C@]2(C)O`, the outcome in test [1], in test [2], in [3], in test [4], in [5] and in [6] was inactive. The outcome in test [7], in test [8], in test [9] and in [10] was inactive.
`O=C(N[C@H]1CN2CCC1CC2)c1cc2ccoc2cn1`: the outcome in test [1], in test [2], in test [3], in test [4], in test [5] and in [6] was inactive. Further, the outcome in test [7], in [8], in test [9] and in [10] was inactive.
With `O=S(=O)(O)C(F)(F)C(F)(F)C(F)(F)C(F)(F)C(F)(F)C(F)(F)F`, the outcome in [1], in test [2], in test [3], in test [4], in test [5] and in test [6] was inactive. In addition, the result in test [7], in [8], in [9] and in test [10] was inactive.
For `CC#Cc1cc(C)nc(Nc2ccccc2)n1`, the outcome in test [1], in test [3], in test [4], in test [5], in test [6] and in test [7] was inactive. Also, the result in test [8], in [9] and in test [10] was inactive. Moreover, the AC50 in [2] is 18.1 µM (active).
For `O=C(NC(=O)c1cc(F)c(F)cc1Cl)Nc1cc(F)ccc1N1CCC(C(=O)O)CC1`, the outcome in [1], in [2], in test [3], in test [4], in test [5] and in [6] was inactive. Further, the outcome in test [7], in test [8], in test [9] and in test [10] was inactive.

By AC50 is commonly meant the midpoint of the concentration-response curve, whichever way the signal moves.
